Most compounds without a hit are left out; they make up all but 18% or so of the library.
DT40 TDP1 no CPT – qHTS for Inhibitors of human tyrosyl-DNA phosphodiesterase 1 (TDP1): qHTS in cells in absence of CPT; DT40 Tdp1-/- hTDP1 cells, no CPT, ATP luminescence, 48 h; Potency, µM (series often up to 46.2 µM), inactives show top-dose activity change, negative = growth inhibition, hits mostly inhibitors; actives 15% (n = 420,000); AID 686978, 2013; note: potency is the fitted concentration of half-maximal effect; nearly all actives have a fitted effect of over 55% in size
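Stably hTDP1-transfected Tdp1-null chicken DT40 cells were treated with library compounds minus camptothecin and grown for at least 48 hr at 37 °C, after which cellular ATP was quantified by luminescence.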
TDP1 cell CPT – DT40-hTDP1 cell growth loss with CPT; Potency, µM (highest dose often 46.2 µM), for inactives: top-dose activity change, negative = growth inhibition, usual class: inhibitors; actives 12% (n = 420,000); AID 686979; chicken DT40 Tdp1-/-;hTDP1 cells + 20 nM CPT, ATP luminescence, 48 h; note: potency is the fitted concentration of half-maximal effect; nearly all actives have a fitted effect of over 55% in size
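Cell growth measured by CellTiter-Glo luminescence after a minimum 48 h, 37 C compound exposure with 20 nM CPT in Tdp1-knockout DT40 cells stably expressing hTDP1, seeded 400/well; qHTS titration format.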
IL-1B inflam inh – inhibitors of inflammasome signaling (IL-1 beta secretion) | THP-1 LPS/ATP IL-1B secretion, AlphaLISA, 16 h; hits give low values | activity change, % at 57.5 µM | actives 4.7% (n = 360,000) | AID 743279; in the data active = activity change below about -50%; inconclusive = mostly about -30% to -49%
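Secreted IL-1B measured by AlphaLISA bead assay after 16 h compound exposure of THP-1 cells; compounds (final up to 57.5 uM) added 1 h before LPS (250 ng/mL) and ATP (1.25 mM) stimulation; lower signal means less secretion.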
TDP1 block – inhibitors of human tyrosyl-DNA phosphodiesterase TDP1. Q9NUW8. recombinant TDP1, AlphaScreen DNA substrate cleavage. Potency, µM (highest dose often 130 µM), inactives show top-dose activity change, negative = inhibition, actives largely listed as inhibitors. actives 0.28% (n = 350,000). AID 485290; note: potency is the fitted concentration of half-maximal effect; nearly all actives have a fitted effect of over 40% in size
Target sequence (Q9NUW8 whole entry, looked up): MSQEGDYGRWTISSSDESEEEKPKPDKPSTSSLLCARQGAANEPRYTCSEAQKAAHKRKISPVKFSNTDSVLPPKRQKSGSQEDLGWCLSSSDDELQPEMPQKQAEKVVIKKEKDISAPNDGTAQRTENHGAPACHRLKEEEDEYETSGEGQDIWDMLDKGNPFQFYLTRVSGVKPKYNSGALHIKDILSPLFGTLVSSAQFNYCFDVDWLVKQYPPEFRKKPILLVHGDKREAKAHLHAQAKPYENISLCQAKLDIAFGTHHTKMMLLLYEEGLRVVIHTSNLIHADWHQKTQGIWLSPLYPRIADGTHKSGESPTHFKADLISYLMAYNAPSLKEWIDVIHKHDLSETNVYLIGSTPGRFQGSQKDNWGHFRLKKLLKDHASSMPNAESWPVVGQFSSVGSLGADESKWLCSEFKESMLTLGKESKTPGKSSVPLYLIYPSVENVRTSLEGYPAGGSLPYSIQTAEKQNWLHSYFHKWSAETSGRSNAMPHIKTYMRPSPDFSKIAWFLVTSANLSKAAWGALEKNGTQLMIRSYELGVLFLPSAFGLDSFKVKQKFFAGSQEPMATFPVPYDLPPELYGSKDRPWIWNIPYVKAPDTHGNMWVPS
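Signal: AlphaScreen proximity between streptavidin donor and anti-FITC acceptor beads on intact substrate. Reaction: Tdp1 1 nM, substrate 15 nM final, 5 min RT after 15 min compound preincubation.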
CtBP-E1A blk – CtBP/E1A binding inhibition | AlphaScreen GST-E1A/His-CtBP binding, 1536-well; hits give low values | activity change, % (no concentration beside the values) | AID 651724 | actives 0.49% (n = 340,000); in the data active = activity change below about -65%; inconclusive = mostly about -30% to -63%
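AlphaScreen with 125 nM GST-E1A and 125 nM His-CtBP (5X stocks) in Tris pH 8.0, 300 mM NaCl, BSA, Tween 20, TCEP. Compounds preincubated 2 h at 37 deg C, then glutathione donor/nickel acceptor beads added for 1 h at 37 deg C in dark.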
Six1-Eya2 blk – blocks human Six1 binding to Eya2; Q15475+O00167; AlphaScreen GST-Six1/His-Eya2 binding, biochemical; hits give low values; activity change, % (no concentration beside the values); actives 0.56% (n = 360,000); AID 651725; in the data active = activity change below about -65%; inconclusive = mostly about -30% to -63%
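AlphaScreen luminescence read after one hour at 37 °C in darkness. Pin-transferred compounds met GST-Six1 and His-Eya2 protein (5X stock 250 nM/500 nM) plus glutathione donor and Ni-chelate acceptor beads (5X, 50 ug/mL).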
Starred values were filed as active, the others as inactive; ? = inconclusive; / = not tested or not shown; ! = a repeat was not active; [ ] = another dose, or the depositor's remark. Unless noted, calls come from the whole dose curve; as a rule, active = well fitted curve in the direction sought with a large enough effect; inconclusive = small, poorly fitted or top-dose-only effect, or another doubt; inactive = no such curve, though single readings can be large; an effect the other way counts as inactive or inconclusive. % is set by controls: 0 for no effect and ±100 for the full control effect.

SMILES | DT40 TDP1 no CPT | TDP1 cell CPT | IL-1B inflam inh | TDP1 block | CtBP-E1A blk | Six1-Eya2 blk
N#C/C(=C(/O)c1ccc(Br)s1)c1nc2ccccc2[nH]1 | 7.3µM* | 4.6µM* | 18 | / | 4 | 1
COc1ccc(-c2[nH]ncc2CNCC(C)(C)N2CCOCC2)cc1F | 2% | 1% | -3 | 3% | -1 | 11
COc1ccc(NC(=O)c2cccc(OS(=O)(=O)N(C)C)c2)cc1 | 5.2µM* | 18µM* | -12 | 6% | 3 | -2
COc1ccc(C(=O)Nc2nc3n(n2)C(c2ccc(F)cc2)C=C(c2ccc(Cl)cc2)N3)cc1 (centres undefined) | 7.3µM* | 15µM* | / | 9% | / | /
OC1(c2ccccc2)Cc2cccc[n+]2C1c1ccccc1 (centres undefined) | -9% | -3% | 7 | / | / | 6
CCCCN(CCCC)S(=O)(=O)c1ccc(NC(=O)c2c(-c3ccccc3)noc2C)cc1 | 29µM* | 21µM* | / | -2% | / | /
CCOC(=O)c1ccccc1OC(=O)CS(=O)c1ccccc1[N+](=O)[O-] (centres undefined) | ? | ? | -28 | 8% | 0 | 4
CC1CC(=O)Nc2ccccc2N1C(=O)COc1ccc2ccccc2c1 (centres undefined) | ? | ? | 17 | -7% | -13 | 4
CC(C)CC(NC(N)=O)C(=O)Nc1cccc([N+](=O)[O-])c1 (centres undefined) | -7% | 2% | 9 | 6% | 0 | -2
CC(C)C[C@H]1COc2cc(N3CCSCC3)ccc2S(=O)(=O)N1 | -24% | -5% | -17 | / | 2 | -11
O=C(CSc1nnc(-c2cccc(Cl)c2)o1)N1CCc2ccccc21 | 11% | 1% | / | 5% | / | /
O=[N+]([O-])c1ccc(S(=O)(=O)N2CCN(c3ccnc4cc(Cl)ccc34)CC2)cc1 | ? | 18µM* | -18 | 6% | -8 | -9
O=[N+]1C2=C(CCCC2)N([O-])C12CCCC2 | -12% | -26% | 21 | 1% | 10 | 4
CCOc1cc(-c2nc(-c3ccc(OC)cc3)no2)cc(OCC)c1OCC | -18% | -16% | -17 | -2% | 1 | 3
Cc1ccc2c(c1)-c1nc(-c3ccc4c(c3)NC(=O)CO4)cc(-c3ccc(F)cc3)c1CO2 | 4.6µM* | 5.8µM* | / | -6% | / | /
O=C(c1cc2c(=O)[nH]c3ccccc3c2s1)N1CCN(c2ccc(F)cc2)CC1 | ? | ? | / | 0% | / | /
COc1cc(-c2cc(=O)c3c(O)cc(O)cc3o2)ccc1O | ? | 21µM* | -64* | 10% | ? | ?
CCOc1ccccc1CNC(=O)c1cc2c(=O)n(Cc3ccccc3)ccc2nc1C | 16µM* | 18µM* | / | 8% | / | /
O=c1c(CO)cc(CO)cc(CO)c1O | -29% | 0% | -23 | / | / | -90*
Cc1ccc(-n2c(C)c3c(C)nnc(C)c3c2C)cc1C | 15µM* | 15µM* | ? | 4% | -13 | -5
CCOC(=O)N1CCN(C(=S)NC(=O)c2ccc(F)c(F)c2)CC1 | 15µM* | ? | 17 | 0% | -22 | 1
C[C@@H]1CCC2[C@](C)(CO)[C@@H](O)CC[C@]2(C)[C@@]12CCC(CO)(CCO)O2 (some centres undefined) | ? | -12% | 15 | / | / | 10
O=C(CSc1ncn[nH]1)Nc1ccc([N+](=O)[O-])cc1Br | -44% | ? | ? | -2% | 0 | -1
CCN(CC)C(=O)Cn1c(=O)n(CCC(=O)Nc2ccc(F)cc2)c(=O)c2sccc21 | 4% | -11% | 9 | 2% | 3 | -1
CNC(=S)N1N=C(c2ccc(C)cc2)CC1c1ccc(OC)c(OC)c1 (centres undefined) | 15µM* | ? | -16 | -3% | 2 | -2
SMILES | DT40 TDP1 no CPT | TDP1 cell CPT | IL-1B inflam inh | TDP1 block | CtBP-E1A blk | Six1-Eya2 blk
COc1ccc(C(=O)CCN2CCN(c3ccccc3OC)CC2)cc1 | 5.2µM* | 3.7µM* | ? | 8% | 0 | -3
C[C@H](CO)N1C[C@H](C)[C@H](CN(C)C(=O)c2ccccn2)Oc2cc(C#Cc3ccc(F)cc3)ccc2S1(=O)=O | 18µM* | 21µM* | 0 | / | -8 | -8
CCOC(=O)c1ccc(N2C(=O)c3n[nH]c(-c4ccco4)c3C2c2cccc(O)c2)cc1 (centres undefined) | 21µM* | 21µM* | / | 9% | / | /
Cc1ccccc1Nc1c(-c2ccc(O)cc2)nc2c(C)cccn12 | ? | 16µM* | / | -2%[12.3 µM] | / | /
COC(=O)[C@@]12C[C@@H](CC(=O)NCc3cccs3)C(=O)N(Cc3ccc4c(c3)OCO4)C1=CCC(C)(C)C2 | ? | ? | -9 | / | -12 | -12
CCCNC(=O)c1cc(C2CCCCN2C(=O)c2ccc(C#N)cc2)on1 (centres undefined) | -5% | 4% | -10 | / | 0 | 0
CCOc1ccc(-n2c(=O)c3c(C)c(C)sc3n(CC(=O)c3ccccc3)c2=O)cc1 | 16µM* | 13µM* | / | -3% | / | /
COc1ccc(N2CCN(c3ccc(NC(=O)/C=C\C(=O)O)cc3)CC2)cc1 | -23% | 17% | -5 | / | / | -9
COc1ccc(-c2nc3scc(CCNC(=O)c4cccc(Br)c4)n3n2)cc1 | 26µM* | ? | / | 2% | / | /
CC1CCN(C(=O)Cn2c(=O)c3cccn3c3ccccc32)CC1 | -7% | -9% | -24 | 3% | -25 | -6
CNc1cnc(-c2ccc(O)c(OC)c2)cn1 | ? | 16µM* | -61* | / | -18 | -14
CC(C)(C)OC(=O)N1CCC(c2c(C(=O)NCc3ccccc3)cnn2-c2ccccc2)CC1 | ? | ? | / | 2% | / | /
CNc1ccccc1C(C)(C)c1cc(-c2cccc(OC)c2)no1 | 5.2µM* | 4.6µM* | 7 | 2% | 3 | -28
COc1ccc(CNC(=O)C2CCN(S(=O)(=O)c3cccc(-c4noc(C)n4)c3)CC2)cc1 | 9.2µM* | 23µM* | / | 0% | / | /
CCn1c2ccc(C)cc2c2n[nH]c(=S)nc21 | ? | -3% | 4 | / | -88* | -75*
NC(=O)c1ccccc1NC(=O)c1cccc(C(=O)Nc2ccccc2C(N)=O)n1 | ? | -16% | -11 | / | -76* | -83*
CCOC(=O)N1CCN(c2nc3ccccn3c(=O)c2C=O)CC1 | ? | 15µM* | -25 | / | -2 | 8

Screens as filed in PubChem.
